Compounds with a hit are over-represented: about 5.4% of the library has one in this group of screens.
ALR H2O2 inh: inhibitors of human sulfhydryl oxidase ALR. purified ALR, DTT oxidation, H2O2 HRP-luminol luminescence. P55789. inhibition, % (test concentration not listed). 290,000 tested, 3.8% active;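 active = mean replicate inhibition above about 79%, with every replicate also reaching it, limit read from the data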
Target sequence (P55789 whole entry, looked up): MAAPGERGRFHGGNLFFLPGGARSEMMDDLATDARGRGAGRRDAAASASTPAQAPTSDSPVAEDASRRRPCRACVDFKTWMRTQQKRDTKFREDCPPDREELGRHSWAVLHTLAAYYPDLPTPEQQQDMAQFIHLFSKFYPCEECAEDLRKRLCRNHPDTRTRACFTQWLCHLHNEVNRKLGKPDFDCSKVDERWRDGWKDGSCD
A3A deaminase: inhibitors of human APOBEC3A DNA deaminase; 330,000 tested, 0.41% active; recombinant A3A, FAM/TAMRA ssDNA deamination fluorescence; inhibition, % at 20 µM;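 active = at least 40% inhibition at 20 µM here, with at most 30% in a related deaminase screen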;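 note: plate controls were A3A with DMSO for no effect and wells lacking A3A enzyme for full effect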
rCAG binder-1: binds r(CAG) RNA repeats | r(CAG) RNA repeat, TO-PRO-1 dye displacement fluorescence | inhibition, % at 3 µM | 370,000 tested, 1.3% active | AID 651821;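 active = inhibition above the plate cutoff, the mean of all test compounds on that plate plus 3 SD, cut at about 35% in these data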;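 note: 0% = DMSO alone and 100% = 100 µM mitoxantrone as full dye displacement; higher means more dye released from RNA so lower well fluorescence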
APOBEC3G inh: blocks human APOBEC3G single-stranded DNA deamination. 330,000 tested, 0.28% active. recombinant A3G, ssDNA deamination FAM/TAMRA fluorescence. inhibition, % at 20 µM. Q9HC16;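 active = inhibition of at least 40% at 20 µM, with no more than 30% in the related APOBEC3A deaminase screen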;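 note: plate controls were DMSO wells with A3G for no effect and wells lacking A3G enzyme for full effect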
Target sequence (Q9HC16 whole entry, looked up): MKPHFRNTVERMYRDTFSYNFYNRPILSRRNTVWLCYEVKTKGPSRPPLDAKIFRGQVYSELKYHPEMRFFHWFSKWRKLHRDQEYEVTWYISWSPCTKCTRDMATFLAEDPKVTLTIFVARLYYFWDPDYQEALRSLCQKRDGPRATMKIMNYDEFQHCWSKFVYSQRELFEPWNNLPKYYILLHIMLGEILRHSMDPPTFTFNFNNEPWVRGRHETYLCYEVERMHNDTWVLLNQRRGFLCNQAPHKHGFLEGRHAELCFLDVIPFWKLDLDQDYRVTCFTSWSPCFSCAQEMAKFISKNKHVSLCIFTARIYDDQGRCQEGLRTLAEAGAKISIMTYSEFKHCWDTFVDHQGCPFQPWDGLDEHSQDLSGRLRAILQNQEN
aDG glyco up: increases alpha dystroglycan glycosylation. Pro5-aDG cells, alpha-DG glycosylation AlphaScreen (IIH6); 0% Pro5, 100% B10-LARGE cell signal. activation, % at 10 µM. 360,000 tested, 0.22% active. AID 624168;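 active = activation of at least 8% versus controls, or a plate z-score of at least 8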;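 note: Pro5 are CHO cells carrying HIG-tagged alpha-DG that lacks glycosylation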
PHOSPHO1 inh: PHOSPHO1 (human) inhibition | Q8TCT1 | recombinant PHOSPHO1, absorbance phosphatase assay | inhibition, % at 13.3 µM | 290,000 tested, 1.1% active | AID 1565; in the data active = inhibition above about 60%
rCAG binder conf: r(CAG) RNA repeat binding, confirmation; 4,300 tested, 70% active; shares compounds with rCAG binder-1; TO-PRO-1 dye displacement fluorescence; inhibition, % at 3 µM; AID 652065;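 active = inhibition above a per-plate cutoff, the mean inhibition of sample wells plus 3 SD, cut at about 35% in these data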;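 note: loss of TO-PRO-1 fluorescence as compound displaces dye from 1x1 AA loop RNA; 0% = DMSO only wells and 100% = 100 µM mitoxantrone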
DNA CAG counter: disrupts DNA CAG TO-PRO-1 complex, flagging rCAG hits; shares compounds with rCAG binder-1; d(CAG) DNA oligo TO-PRO-1 dye displacement, fluorescence; inhibition, % at 3 µM; 4,300 tested, 94% active; AID 652068;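 active = inhibition above its plate's cutoff, the mean test-well inhibition plus 3 SD, cut at about 4.8% in these data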;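 note: 0% = DNA dye mix with DMSO and 100% = 100 µM mitoxantrone; hits displace the dye from DNA and so lower well fluorescence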
dCAG dye DR: counter-screen for rCAG binders: inhibitors of DNA CAG TO-PRO-1 complex. DNA CAG/GTC duplex TO-PRO-1 dye displacement fluorescence. 250 tested, 20% active. IC50, µM. AID 686960. shares compounds with rCAG binder-1; in the data active = IC50 below about 10 µM
dCAG TOPRO ctr: inhibits DNA CAG/GTC TO-PRO-1 complex, rCAG binder counter-screen | shares compounds with rCAG binder-1 | d(CAG) DNA duplex TO-PRO-1 dye displacement, fluorescence | IC50, µM | 30 tested, 80% active
rCAG binder-2: molecules binding r(CAG) RNA repeats, late stage dose response; shares compounds with rCAG binder-1; r(CAG) RNA TO-PRO-1 dye displacement, fluorescence; IC50, µM; 30 tested, 100% active; AID 720651
Active calls of the source: *; i = inactive; x = no result given. Unless noted, the rule behind the calls is not given here.

SMILES | ALR H2O2 inh | A3A deaminase | rCAG binder-1 | APOBEC3G inh | aDG glyco up | PHOSPHO1 inh | rCAG binder conf | DNA CAG counter | others
CC(C)NC(=O)c1csc(COCCO)n1 | x | x | 0 | x | 0 | x | x | x
COc1ccc(OCC(=O)Nc2nnc(S(=O)(=O)N3CCCCCC3)s2)cc1 | x | -1 | 40* | -2 | 0 | 25 | 28 | 7.5*
Cc1cc(C)cc(NC(=O)CSc2ncc(S(=O)(=O)c3ccccc3)c(=O)[nH]2)c1 | 99* | -1 | 61* | -8 | x | -4 | 47* | 15*
O=C(Nc1cccc(S(=O)(=O)Nc2ccc(Cl)cc2)c1)c1cc2c(s1)CCCC2 | -2 | -5 | 43* | -8 | 0 | -12 | 29 | 17*
O=S(=O)(Nc1nc(-c2ccco2)c(-c2ccco2)s1)c1ccc(F)cc1F | x | x | 62* | x | 0 | x | 53* | 20*
COc1cccc(CNC(=O)C2CCCN(c3ncccn3)C2)c1OC (configuration not stated) | x | x | 0 | x | x | x | x | x
Cc1ccccc1OCCCN1CCC(C(O)(c2ccccc2)c2ccccc2)CC1 | x | x | 2 | x | x | x | x | x
N#Cc1c(SCC(=O)Nc2nncs2)sc2c(O)cc(=O)[nH]c12 | 2 | 73 | 62* | 51 | 0 | -132 | 44* | 15*
Cc1ccc(-n2cccc2/C=C2/C(=N)N3C(=NC2=O)SN=C3S(C)(=O)=O)cc1 | 98* | 11 | 89* | 8 | 1 | 11 | 84* | 50*
CCOC(=O)c1c(C)nn(-c2ccc(NC(=O)/C=C/C(=O)O)cc2)c1C | 8 | -4 | -3 | -7 | 0 | 27 | x | x
O=C1C(NC(=O)N2c3ccccc3C=Cc3ccccc32)CCCCN1Cc1cccc(Cl)c1 (configuration not stated) | x | x | 9 | x | x | x | x | x
CS(=O)(=O)c1sc2nc(-c3cccs3)cc(-c3ccccc3)c2c1N | 3 | 4 | 65* | 22 | 0 | 11 | 70* | 36*
Cc1ccc(-c2csc(NC(=O)/C=C/c3ccco3)c2C(=O)O)cc1 | 97* | 7 | 58* | 5 | 0 | 19 | 36* | 9.6*
CCc1nnc(NS(=O)(=O)c2ccc(N/C=C/C(=O)c3ccc(OC)cc3)cc2)s1 | 21 | -4 | 59* | -3 | 0 | 36 | 65* | 29*
CCOc1ccccc1-n1c(=S)sc2c(=O)n(-c3ccc(F)cc3)c(SCC(=O)O)nc21 | x | 0 | 25 | -2 | 0 | 54 | x | x
CCN(CC(=O)NCc1cccs1)C(=O)c1cccc(S(=O)(=O)N(CC)c2ccccc2)c1 | x | x | 0 | x | 0 | x | x | x
c1ccc(Nc2nc3ccccc3n3cnnc23)cc1 | 3 | 0 | 2 | -4 | 0 | 0 | x | x
CCCN1C(=O)/C(=C/c2ccccc2OCc2ccc(C(=O)O)cc2)NC1=S | 79* | -2 | 39* | -5 | 0 | -4 | 34 | 8.1*
Cc1ccnc(Nc2nc(-c3ccc(O)cc3)cs2)c1 | 38 | 0 | 12 | -6 | 0 | 26 | x | x
C/C(=N/Nc1ccc(C(=O)O)cc1)c1ccc2c(c1)Nc1ccccc1S2 | x | x | 45* | x | 0 | x | 81* | 41*
Cc1cc(-c2n[nH]c(=S)n2N=Cc2cccc(Oc3ccccc3)c2)n[nH]1 | x | x | 46* | x | x | x | 31 | 7.9*
CCCN(CC(=O)Nc1ccccc1C)C(=O)c1ccc2ccccc2n1 | -11 | 3 | -4 | -5 | 0 | x | x | x
O=C(CCN1C(=O)/C(=C/c2ccco2)SC1=S)Nc1ccc(C(=O)O)c(O)c1 | x | 66 | 90* | 39 | 0 | 33 | 73* | 33* | dCAG dye DR=5.3*
CCCCOc1ccc(C(=O)N/C(=C/C=C/c2ccccc2)C(=O)O)cc1 | -3 | -2 | 56* | -5 | 0 | 17 | 54* | 19*
Cc1cc(C)cc(-n2cccc2/C=C2/C(=N)N3C(=NC2=O)SN=C3S(C)(=O)=O)c1 | 88* | -1 | 89* | 1 | 0 | 8 | 88* | 61*
SMILES | ALR H2O2 inh | A3A deaminase | rCAG binder-1 | APOBEC3G inh | aDG glyco up | PHOSPHO1 inh | rCAG binder conf | DNA CAG counter | others
COCCCNC(=O)C1CCN(S(=O)(=O)c2ccc3[nH]c(=O)oc3c2)CC1 | x | x | 6 | x | x | x | x | x
CC(C)CC(=O)Nc1nc(=S)ss1 | 26 | 2 | -1 | 4 | 0 | 10 | x | x
CCN1CCCCC(NC(=O)c2ccccc2)C1=O (configuration not stated) | x | x | -1 | x | x | x | x | x
Cc1cc(C)c(C)c(S(=O)(=O)Nc2cccc(S(=O)(=O)Nc3ccccc3C(=O)O)c2)c1C | 13 | -1 | 78* | -4 | 0 | x | 73* | 38*
CCCCc1c(-c2ccccc2OC)ncn1Cc1ccc(C(C)(C)C)cc1 | x | x | 0 | x | x | x | x | x
CCCOc1ccc(C2C(C(=O)c3cc4ccccc4o3)=C(O)C(=O)N2c2cc(C)on2)cc1 (configuration not stated) | -5 | -9 | 31 | -8 | 0 | 20 | x | x
O=C(NCCc1ccccc1)OCc1cn(-c2c(F)cccc2F)nn1 | x | x | 11 | x | x | x | x | x
Cc1cc(C)cc(NS(=O)(=O)c2ccc(NC(=O)C3CCCCC3C(=O)O)cc2)c1 (configuration not stated) | 1 | 2 | 36* | 1 | 0 | 9 | 25 | 4.8*
COCCNC(=S)N1CCC2CC1c1cc(-c3ccc4c(c3)OCO4)ccc12 (configuration not stated) | x | x | 6 | x | 0 | x | x | x
CCC1CCCCN1C(=S)NN=C(C)c1ccccn1 (configuration not stated) | x | x | 1 | x | x | x | x | x

Source: PubChem
